# Assay outcomes as filed in PubChem BioAssay.
# The full list was thinned out, with hits kept by preference.
# ST2 inh – inhibitors of human ST2 (IL1RL1) binding to IL-33; Q01638; AlphaLISA ST2-Fc/biotin-IL-33 interaction, 1 h; inhibition, % for hits at 17 µM; actives 2.3% (n = 78,000); in the data active = inhibition above about 30%
# Target sequence (Q01638 whole entry, looked up): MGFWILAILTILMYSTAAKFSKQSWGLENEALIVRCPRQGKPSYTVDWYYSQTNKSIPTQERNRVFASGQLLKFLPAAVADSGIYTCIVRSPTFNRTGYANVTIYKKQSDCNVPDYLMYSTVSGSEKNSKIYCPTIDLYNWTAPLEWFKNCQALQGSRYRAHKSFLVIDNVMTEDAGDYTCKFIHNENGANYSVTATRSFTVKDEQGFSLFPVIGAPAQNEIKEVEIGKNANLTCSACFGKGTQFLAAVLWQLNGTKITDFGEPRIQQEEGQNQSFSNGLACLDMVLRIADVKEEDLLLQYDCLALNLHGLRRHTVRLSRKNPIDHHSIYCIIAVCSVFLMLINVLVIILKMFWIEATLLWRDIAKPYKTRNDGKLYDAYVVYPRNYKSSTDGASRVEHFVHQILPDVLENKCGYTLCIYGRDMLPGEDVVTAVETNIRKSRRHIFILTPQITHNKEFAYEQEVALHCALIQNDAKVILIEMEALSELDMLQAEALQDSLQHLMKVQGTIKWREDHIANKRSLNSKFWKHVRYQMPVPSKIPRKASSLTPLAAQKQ
# Numbers without * were called inactive; i = inactive.
SMILES,ST2 inh
O=[N+]([O-])c1cccc(/C=C/c2ccccn2)c1,37%*
COc1ccc(NC(=O)CCC2CCN(C(=O)CSC)CC2)c(OC)c1,i
O=C(O)c1ccccc1N1C(=O)C2C3CC(C(Br)C3Br)C2C1=O (stereo not drawn),i
Cc1cccn2c(=O)c3cc(C(=O)NCC4CCCO4)c(=N)n(CCCn4ccnc4)c3nc12 (stereo not drawn),i
CSc1ccc(C(=O)N(C)CC2CCN(CCc3ccc(Cl)cc3)CC2)cc1,i
CN1CCN(c2nc(-c3cccs3)cc(C(F)(F)F)n2)CC1,i
CC1=NN(c2ccc(Cl)c(Cl)c2)C(=O)/C1=C/c1cc([N+](=O)[O-])ccc1O,i
COc1ccc(CC(=O)Nc2ccc(C)c([N+](=O)[O-])c2)cc1,i
CNC(=O)C(C)N(C)Cc1nc2ccccc2n1CC(C)C (stereo not drawn),i
CC(=O)c1ccc(NC(=O)c2cc(-c3ccco3)on2)cc1,i
CC(=O)N1N=C(c2ccc(Cl)cc2)OC1(C)C,i
COc1cccc(/C=C2\CS/C(=C\c3cccc(OC)c3OC)C2=O)c1OC,39%*
CSCCOC(=O)C1=C(C)NC(=O)NC1c1cc2c(cc1Br)OCO2 (stereo not drawn),i
CCOC(=O)c1c(NC(=O)c2ccc(Br)s2)sc2c1CCN(C)C2,i
CCOc1ccc(S(=O)(=O)N=C2C=CC(=O)c3ccccc32)cc1,49%*
CCN1CCCC1CN(CC1CCN(CCOC)CC1)C(=O)c1ccc2cc[nH]c2c1 (stereo not drawn),i
CC(=O)c1ccc(N2CN=c3s/c(=C\c4ccc(I)o4)c(=O)n3C2)cc1,i
CCCCn1ncc(C)c1NC(=O)c1ccsc1,31%*
Cc1nc(C)c(CC(=O)N2CCCC(c3[nH]ncc3-c3ccccc3)C2)c(=O)[nH]1 (stereo not drawn),i
Cc1[nH]nc(SCC(=O)Nc2cccc(Cl)c2C)c1[N+](=O)[O-],i
CCOC(=O)c1sc2nc(C)nc(N(CC)CC)c2c1C,i
COc1ccccc1CNc1ccc([N+](=O)[O-])cn1,i
COC(=O)c1c[nH]n2c(=O)c(Cc3ccc(C)cc3)c(C)nc12,i
COc1ccc(-n2c(O)c(C=Nc3ccc(OC)c(OC)c3)c3ccccc3c2=O)cc1,i
O=[N+]([O-])c1ccc(-c2cnc3ccccc3n2)cc1,31%*
SMILES,ST2 inh
O=C1C(Nc2cccc(C(F)(F)F)c2)=C(N2CCOCC2)C(=O)c2ccccc21,67%*
Cc1cc(Oc2cc(C#N)c(C#N)cc2[N+](=O)[O-])cc(C)c1Cl,39%*
CSc1cccc(NC(=O)Cn2c(=O)sc3ccccc32)c1,i
CC(=O)C(C)n1c(CN2CC(C)OC(C)C2)nc2c1c(=O)[nH]c(=O)n2C (stereo not drawn),i
Cn1c(=O)c2c(nc(SCC(=O)O)n2Cc2cc3c(cc2Cl)OCO3)n(C)c1=O,37%*
CC1(C)[C@H]2CC=C(CN3CCN(c4ccc([N+](=O)[O-])cc4)CC3)[C@@H]1C2,42%*
O=c1[nH]c2ccc(S(=O)(=O)NCC3COc4ccccc4O3)cc2s1 (stereo not drawn),i
N[C@H](CCC(=O)NCS(=O)(=O)O)C(=O)O,85%*
Cc1nnsc1Cn1cc(C(C)c2ccccc2)nn1 (stereo not drawn),i
Cc1cccc(Nc2nnc(C)c(=O)[nH]2)c1C,i
Cc1ccc(CN2C(=O)/C(=C/C(=O)NCc3ccc4c(c3)OCO4)Sc3ccccc32)cc1,i
Cc1c(Cl)cccc1NS(=O)(=O)c1ccc2[nH]cc(C(=O)N3CCCC3)c(=O)c2c1,i
CC1CCCCN1CCNS(=O)(=O)c1cccc2cccnc12 (stereo not drawn),i
O=C(NCCc1ccccc1)c1ccc2nc3sc4c(c3c(=O)n2c1)CCCC4,i
O=C(NC(Cc1c[nH]c2ccccc12)C(=O)O)c1ccccc1 (stereo not drawn),i
CCn1cc(CNC(=O)c2ccc3nc(Cc4cccc(Cl)c4)oc3c2)cn1,i
CCC(=O)N1CCc2cc(Br)cc(S(=O)(=O)NCCc3ccc(Cl)cc3)c21,i
CCc1cnc(-c2ccc(F)c(CO)c2)nc1,i
CC1=NN(c2cccc(Cl)c2)C(=O)/C1=C\c1ccc(-c2ccc(C(=O)O)c(Cl)c2)o1,i
Clc1ccc(CN2CCN(c3ccccn3)CC2)cc1Cl,i
COc1cc(CN2CCN(c3ncccn3)CC2)c([N+](=O)[O-])cc1OC,i
Cc1ccc2cc3cc(C(=O)NC(C)C)sc3nc2c1,i
CCOc1ccccc1C1C(C(=O)OCCSCC)=C(C)NC2=C1C(=O)CC(C)(C)C2 (stereo not drawn),i
CC1CCCC(C)N1CC(O)COc1ccc(Br)cc1 (stereo not drawn),i
Cc1c(CC(Cl)(Cl)Cl)c2c(n1-c1ccc([N+](=O)[O-])cc1)CCCC2=O,41%*
SMILES,ST2 inh
O=C(Nc1ccccc1[N+](=O)[O-])c1cccc(S(=O)(=O)N2CCc3ccccc3C2)c1,40%*
COc1ccccc1N1CCN(Cc2cc(OC)c(OC)c(OC)c2)CC1,i
CC(=O)Nc1ccc(S(=O)(=O)N2CCC(n3c(Cc4ccccc4)nc4cccnc43)CC2)cc1,i
N#Cc1cc([N+](=O)[O-])cnc1NCCO,i
O=C(O)C1(Cc2ccc(F)cc2)CCCN(c2cnc3ccccc3n2)C1 (stereo not drawn),i
NC(Cc1ccc(O)cc1)C(=O)OCc1ccccc1 (stereo not drawn),i
O=C(NC1CCCC1)c1ccc(N2CCC(NCCc3ccccc3Cl)CC2)cc1,i
COC(=O)c1ccc(CSc2nncc3ccccc23)cc1,i
CCOC(=O)C1(CC2CC2)CCN(C(=O)c2cc(C(F)(F)F)ccc2Cl)CC1,i
CC(C)(C)c1ccc(OCC(O)CN2CCN(Cc3ccc4c(c3)OCO4)CC2)cc1 (stereo not drawn),i
Cc1ccc(N2C(=O)CSC2c2ccccc2Cl)cc1 (stereo not drawn),32%*
COc1ccc(S(=O)(=O)Nc2ccccc2Br)cc1OC,i
O=C1C2C(C(=O)N1c1ccncc1)[C@@H]1C=C[C@H]2[C@H]2C[C@H]21 (stereo partly drawn),i
Cc1ccc2cc3cc(C(=O)N4CCN(C)CC4)sc3nc2c1,i
CC(C)(C)c1ccc(S(=O)(=O)NCCCn2c(C(F)(F)F)nc3cccnc32)cc1,i
COc1cc(C)nc(Oc2ccc(/C=N\O)cc2)n1,i
COc1cc(C2OCC3C(C)C=C(C)C2C3C)ccc1OCc1ccc(C(=O)O)cc1 (stereo not drawn),i
O=C1C[C@@H]2CCN(Cc3ccccc3)C[C@@H]2CCN1C1CCCCC1,76%*
Cc1c(C(=O)N2CCOCC2)csc1-c1ccccc1,i
Cc1ccc(C)c(S(=O)(=O)N=C(c2ccc(Cl)cc2)N(C)C)c1,78%*
CCN(CC)C(=O)Cn1cc(/C=C2\C(=O)NC(=O)N(CC)C2=O)c2ccccc21,i
CCn1c(C2CCN(CC3CCN(CCOC)CC3)CC2)nn(C)c1=O,i
